Source: the supplement of paper PMC10849652
About 8,800 targets were measured; listed, in parts, are those with a hit and a random draw of the rest. About 0.5% of all pairs of compound and target were hits.

How the values were obtained:
Test in all cases: log2 fold change, soluble protein after heating vs DMSO (PISA); higher = thermal stabilisation; K562 lysate, 10 uM; active = over 0.2 and 3.5 SD of the protein, either way, in both replicates (recomputed)
[1] = compound: C1=CC=C(C=C1)[C@H](COC2=CC3=C(C=C2)NC(=O)N3)NC(=O)C4=CC=CN(C4=O)CC5=CC(=C(C=C5)F)F
Summary of the method: (§1)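 Log-two fold change in thermal stability relative to solvent controls is reported from duplicates. For each sample, crude K562 extract from dounce-homogenised pellets in PBS pH 7.4 with 1 mM MgCl2, at 1 mg/mL protein, was treated with 10 μM compound for 30 min. Aliquots heated for 3 min across 48°C-58°C were pooled, brought to 0.5% NP-40 at 4°C and cleared at 21,000xg for 90 min. The supernatant was quantified by TMTpro 16plex LC-MS/MS with channel sums equalised.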

[2] = compound: CC1=C(SC2=C1C(=N[C@H](C3=NN=C(N32)C)CC(=O)N)C4=CC=C(C=C4)Cl)C
Summary of the method: as §1

[3] = compound: CC1=C2C(=CC=C1)N=C(N(C2=O)C3=CC=CC=C3C)CN4C=NC5=C(N=CN=C54)N
Summary of the method: as §1

[4] = compound: Cc1sc2c(c1C)C(c1ccc(Cl)cc1)=N[C@@H](CC(=O)OC(C)(C)C)c1nnc(C)n1-2
Summary of the method: as §1

[5] = compound: c1ccc([C@@H]2C[C@H]2NC2CCNCC2)cc1
Summary of the method: as §1

Measured: log2 fold change

CHAC2 (UniProt Q8WUX2)
inactive: [1] 0.079 | [2] 0.005 | [3] 0.028 | [4] -0.025
active: [5] 0.344

CALM2 (UniProt P0DP24)
inactive: [1] -0.07 | [2] -0.177 | [3] 0.009 | [4] -0.088 | [5] -0.001

BRD2 isoform 2 (UniProt P25440)
Chain of UniProt P25440 (P25440 whole entry, looked up): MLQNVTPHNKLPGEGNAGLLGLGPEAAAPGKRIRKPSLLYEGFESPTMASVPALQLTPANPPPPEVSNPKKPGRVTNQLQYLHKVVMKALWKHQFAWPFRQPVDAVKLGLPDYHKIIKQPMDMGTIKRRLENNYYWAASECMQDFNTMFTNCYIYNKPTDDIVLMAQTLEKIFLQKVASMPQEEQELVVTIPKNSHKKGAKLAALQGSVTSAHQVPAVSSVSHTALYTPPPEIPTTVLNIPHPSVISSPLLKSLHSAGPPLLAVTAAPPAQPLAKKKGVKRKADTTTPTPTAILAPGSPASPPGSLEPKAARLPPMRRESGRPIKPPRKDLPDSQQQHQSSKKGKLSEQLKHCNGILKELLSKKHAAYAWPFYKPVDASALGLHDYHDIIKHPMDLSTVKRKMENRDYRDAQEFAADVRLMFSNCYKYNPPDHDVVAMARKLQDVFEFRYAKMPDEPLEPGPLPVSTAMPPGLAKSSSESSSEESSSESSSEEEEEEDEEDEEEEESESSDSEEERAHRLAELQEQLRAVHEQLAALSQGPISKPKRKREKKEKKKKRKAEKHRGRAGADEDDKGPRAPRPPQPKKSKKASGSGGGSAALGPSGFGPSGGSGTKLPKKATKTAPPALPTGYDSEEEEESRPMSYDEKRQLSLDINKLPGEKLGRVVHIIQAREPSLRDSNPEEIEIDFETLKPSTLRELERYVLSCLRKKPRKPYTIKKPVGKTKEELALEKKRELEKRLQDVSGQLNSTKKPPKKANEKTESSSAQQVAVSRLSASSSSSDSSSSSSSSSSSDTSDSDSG
active: [2] 1.06 | [4] 0.644
inactive: [1] 0.024 | [3] 0.081 | [5] 0.071

CELF1 isoform 4 (UniProt Q92879)
inactive: [1] 0.04 | [2] -0.005 | [3] 0.07 | [4] 0.044 | [5] 0.144

CDK5RAP2 (UniProt Q96SN8)
inactive: [1] 0.018 | [2] 0.038 | [3] 0.041 | [4] -0.026 | [5] 0.072

CBR1 (UniProt P16152)
inactive: [1] 0.03 | [2] -0.004 | [3] 0.013 | [4] -0.021 | [5] -0.056

BCKDK (UniProt O14874)
inactive: [1] -0.036 | [2] -0.007 | [3] -0.037 | [4] 0.016 | [5] 0.012

C15orf41 (UniProt Q9Y2V0)
inactive: [1] 0.111 | [2] -0.007 | [3] 0.029 | [4] 0.084 | [5] -0.008

ATG4A (UniProt Q8WYN0)
inactive: [1] 0.008 | [2] 0.022 | [3] 0.068 | [4] -0.01 | [5] -0.103

CDKN2AIP (UniProt Q9NXV6)
inactive: [1] 0.01 | [2] 0.024 | [3] 0.027 | [4] -0.041 | [5] -0.013

CARNMT1 (UniProt Q8N4J0)
Chain of UniProt Q8N4J0 (Q8N4J0 whole entry, looked up): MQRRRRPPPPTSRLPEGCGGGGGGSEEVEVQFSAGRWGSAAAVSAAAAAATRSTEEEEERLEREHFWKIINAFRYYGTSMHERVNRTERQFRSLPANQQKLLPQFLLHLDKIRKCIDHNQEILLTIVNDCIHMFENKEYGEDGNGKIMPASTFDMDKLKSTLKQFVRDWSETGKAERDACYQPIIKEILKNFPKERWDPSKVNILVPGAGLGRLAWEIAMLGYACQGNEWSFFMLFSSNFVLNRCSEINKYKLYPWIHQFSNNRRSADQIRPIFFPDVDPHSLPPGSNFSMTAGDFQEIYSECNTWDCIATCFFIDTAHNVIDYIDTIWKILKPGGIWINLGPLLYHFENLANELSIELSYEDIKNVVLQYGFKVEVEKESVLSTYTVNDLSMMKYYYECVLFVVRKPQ
inactive: [1] 0.032 | [2] -0.003 | [3] 0.072 | [4] -0.039 | [5] -0.174

BRD3 (UniProt Q15059)
active: [2] 0.631 | [4] 0.5
inactive: [1] 0.027 | [3] 0.112 | [5] -0.167

CEP76 (UniProt Q8TAP6)
Chain of UniProt Q8TAP6 (Q8TAP6 whole entry, looked up): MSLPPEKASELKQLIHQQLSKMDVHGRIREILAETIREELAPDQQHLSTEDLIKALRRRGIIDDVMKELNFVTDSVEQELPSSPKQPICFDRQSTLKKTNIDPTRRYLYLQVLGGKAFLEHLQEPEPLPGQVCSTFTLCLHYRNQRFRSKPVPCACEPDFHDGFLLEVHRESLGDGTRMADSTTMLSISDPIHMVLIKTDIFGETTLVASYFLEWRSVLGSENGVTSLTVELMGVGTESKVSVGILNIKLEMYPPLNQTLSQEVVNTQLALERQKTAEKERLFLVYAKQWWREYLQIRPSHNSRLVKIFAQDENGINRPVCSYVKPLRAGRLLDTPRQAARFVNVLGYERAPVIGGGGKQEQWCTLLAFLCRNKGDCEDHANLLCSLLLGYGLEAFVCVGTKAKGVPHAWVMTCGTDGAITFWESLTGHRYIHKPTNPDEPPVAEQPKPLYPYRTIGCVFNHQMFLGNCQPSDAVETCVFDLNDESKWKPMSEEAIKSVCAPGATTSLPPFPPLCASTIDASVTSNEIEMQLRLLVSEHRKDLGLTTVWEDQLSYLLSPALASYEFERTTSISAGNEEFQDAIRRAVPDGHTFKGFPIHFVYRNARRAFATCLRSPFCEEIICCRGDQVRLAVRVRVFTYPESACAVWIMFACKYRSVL
inactive: [1] -0.009 | [2] -0.01 | [3] -0.043 | [4] 0.002 | [5] -0.027

ATG13 isoform 2 (UniProt O75143)
Chain of UniProt O75143 (O75143 whole entry, looked up): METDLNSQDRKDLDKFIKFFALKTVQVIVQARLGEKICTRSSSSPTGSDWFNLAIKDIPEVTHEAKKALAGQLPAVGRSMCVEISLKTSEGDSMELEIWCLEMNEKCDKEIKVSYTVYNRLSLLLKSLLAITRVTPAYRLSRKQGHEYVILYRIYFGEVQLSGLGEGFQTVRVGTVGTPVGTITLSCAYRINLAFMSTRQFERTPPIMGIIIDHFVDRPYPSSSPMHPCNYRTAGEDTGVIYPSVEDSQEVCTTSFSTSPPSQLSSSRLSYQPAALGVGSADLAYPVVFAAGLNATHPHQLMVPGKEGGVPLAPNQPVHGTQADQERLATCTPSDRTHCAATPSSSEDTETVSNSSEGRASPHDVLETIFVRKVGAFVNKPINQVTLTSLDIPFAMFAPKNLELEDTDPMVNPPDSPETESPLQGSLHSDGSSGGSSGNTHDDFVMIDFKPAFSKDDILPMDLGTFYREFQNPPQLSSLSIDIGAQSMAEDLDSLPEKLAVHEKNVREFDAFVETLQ
inactive: [1] 0.001 | [2] 0.026 | [3] 0.055 | [4] 0.045 | [5] -0.166

ATG7 (UniProt O95352)
Chain of UniProt O95352 (O95352 whole entry, looked up): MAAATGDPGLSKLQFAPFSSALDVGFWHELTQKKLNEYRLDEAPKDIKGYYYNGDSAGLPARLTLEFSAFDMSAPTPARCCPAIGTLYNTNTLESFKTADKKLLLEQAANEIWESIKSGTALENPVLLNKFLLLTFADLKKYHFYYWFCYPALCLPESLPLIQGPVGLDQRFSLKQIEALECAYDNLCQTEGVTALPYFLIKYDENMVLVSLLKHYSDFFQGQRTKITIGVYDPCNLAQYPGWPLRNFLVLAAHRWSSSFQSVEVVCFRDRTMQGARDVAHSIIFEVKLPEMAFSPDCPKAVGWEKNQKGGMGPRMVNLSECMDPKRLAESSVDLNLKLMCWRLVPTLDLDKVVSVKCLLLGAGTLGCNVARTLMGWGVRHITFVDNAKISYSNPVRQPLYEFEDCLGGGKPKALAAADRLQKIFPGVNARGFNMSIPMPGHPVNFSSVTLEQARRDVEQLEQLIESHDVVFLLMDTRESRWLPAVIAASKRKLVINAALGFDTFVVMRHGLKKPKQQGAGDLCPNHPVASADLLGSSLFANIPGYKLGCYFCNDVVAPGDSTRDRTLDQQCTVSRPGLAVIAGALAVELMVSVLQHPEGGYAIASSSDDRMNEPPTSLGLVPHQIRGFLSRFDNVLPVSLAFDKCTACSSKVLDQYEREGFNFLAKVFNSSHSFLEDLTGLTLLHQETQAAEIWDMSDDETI
inactive: [1] 0.014 | [2] 0.003 | [3] 0.028 | [4] -0.014 | [5] 0.044

CCDC25 (UniProt Q86WR0)
Chain of UniProt Q86WR0 (Q86WR0 whole entry, looked up): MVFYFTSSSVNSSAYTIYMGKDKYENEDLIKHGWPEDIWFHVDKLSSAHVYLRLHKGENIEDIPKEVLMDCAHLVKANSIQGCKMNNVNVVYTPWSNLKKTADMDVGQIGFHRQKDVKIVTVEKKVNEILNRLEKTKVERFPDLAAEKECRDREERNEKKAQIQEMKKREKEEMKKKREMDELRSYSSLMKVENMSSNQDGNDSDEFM
inactive: [1] 0.008 | [2] 0.035 | [3] 0.023 | [4] -0.015 | [5] 0.164

C12orf45 (UniProt Q8N5I9)
Chain of UniProt Q8N5I9 (Q8N5I9 whole entry, looked up): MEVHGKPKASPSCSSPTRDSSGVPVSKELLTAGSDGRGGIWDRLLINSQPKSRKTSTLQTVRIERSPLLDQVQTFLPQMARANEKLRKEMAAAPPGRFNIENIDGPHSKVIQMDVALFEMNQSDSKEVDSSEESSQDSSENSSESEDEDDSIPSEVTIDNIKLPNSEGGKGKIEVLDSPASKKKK
inactive: [1] 0.074 | [2] 0 | [3] -0.007 | [4] -0.008 | [5] -0.122

CES2 isoform 4 (UniProt O00748)
Chain of UniProt O00748 (O00748 whole entry, looked up): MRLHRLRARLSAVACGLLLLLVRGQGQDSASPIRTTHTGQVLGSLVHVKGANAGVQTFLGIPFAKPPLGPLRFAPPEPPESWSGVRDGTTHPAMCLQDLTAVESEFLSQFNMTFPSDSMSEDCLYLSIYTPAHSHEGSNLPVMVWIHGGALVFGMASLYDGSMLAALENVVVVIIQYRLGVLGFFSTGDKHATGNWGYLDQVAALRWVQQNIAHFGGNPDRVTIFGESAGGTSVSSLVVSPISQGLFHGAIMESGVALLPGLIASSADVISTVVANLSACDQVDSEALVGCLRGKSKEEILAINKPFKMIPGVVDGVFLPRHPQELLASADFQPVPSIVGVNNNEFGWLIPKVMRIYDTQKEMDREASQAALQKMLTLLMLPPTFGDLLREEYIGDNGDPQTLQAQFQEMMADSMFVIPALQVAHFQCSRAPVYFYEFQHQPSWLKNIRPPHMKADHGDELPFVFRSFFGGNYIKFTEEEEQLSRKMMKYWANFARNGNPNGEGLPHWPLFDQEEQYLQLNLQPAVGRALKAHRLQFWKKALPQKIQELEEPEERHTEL
inactive: [1] 0.129 | [2] 0.159 | [3] -0.089 | [4] 0.093 | [5] -0.07

CDC42EP4 (UniProt Q9H3Q1)
inactive: [1] 0.113 | [2] -0.084 | [3] -0.098 | [4] 0.004 | [5] -0.036

CHCHD2 (UniProt Q9Y6H1)
Chain of UniProt Q9Y6H1 (Q9Y6H1 whole entry, looked up): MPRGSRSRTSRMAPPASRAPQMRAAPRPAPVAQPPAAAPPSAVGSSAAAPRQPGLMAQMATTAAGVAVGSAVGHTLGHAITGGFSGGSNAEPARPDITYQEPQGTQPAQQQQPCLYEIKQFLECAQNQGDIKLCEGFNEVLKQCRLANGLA
inactive: [1] -0.123 | [2] -0.043 | [3] -0.015 | [4] 0.062 | [5] -0.01

BAG4 (UniProt O95429)
Chain of UniProt O95429 (O95429 whole entry, looked up): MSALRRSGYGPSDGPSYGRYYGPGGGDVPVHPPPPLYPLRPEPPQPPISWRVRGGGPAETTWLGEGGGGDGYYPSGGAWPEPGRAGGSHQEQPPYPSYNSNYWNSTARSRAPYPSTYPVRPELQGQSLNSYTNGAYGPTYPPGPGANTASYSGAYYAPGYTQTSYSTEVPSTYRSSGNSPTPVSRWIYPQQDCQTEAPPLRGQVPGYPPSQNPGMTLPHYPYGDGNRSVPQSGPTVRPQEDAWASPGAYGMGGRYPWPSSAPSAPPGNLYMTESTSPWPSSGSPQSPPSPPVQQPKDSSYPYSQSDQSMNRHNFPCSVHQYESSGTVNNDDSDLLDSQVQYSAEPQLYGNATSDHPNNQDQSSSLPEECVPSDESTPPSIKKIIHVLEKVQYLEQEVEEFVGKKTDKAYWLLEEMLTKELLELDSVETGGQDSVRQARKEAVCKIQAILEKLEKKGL
inactive: [1] 0.059 | [2] 0.021 | [3] -0.023 | [4] 0.03 | [5] 0.003

ATXN2 (UniProt F8WB05)
inactive: [1] -0.17 | [2] 0.212 | [3] 0.146 | [4] 0.004 | [5] 0.022

C19orf54 (UniProt Q5BKX5)
inactive: [1] 0.04 | [2] 0.102 | [3] -0.007 | [4] 0.033 | [5] 0.043

CCNB2 (UniProt O95067)
inactive: [1] -0.005 | [2] 0.026 | [3] 0.047 | [4] 0.048 | [5] 0.033

BTAF1 (UniProt O14981)
inactive: [1] 0.013 | [2] 0 | [3] -0.005 | [4] 0.04 | [5] -0.02

CENPQ (UniProt Q7L2Z9)
inactive: [1] -0.02 | [2] -0.02 | [3] 0.038 | [4] 0.021 | [5] -0.013

CCNH (UniProt P51946)
Chain of UniProt P51946 (P51946 whole entry, looked up): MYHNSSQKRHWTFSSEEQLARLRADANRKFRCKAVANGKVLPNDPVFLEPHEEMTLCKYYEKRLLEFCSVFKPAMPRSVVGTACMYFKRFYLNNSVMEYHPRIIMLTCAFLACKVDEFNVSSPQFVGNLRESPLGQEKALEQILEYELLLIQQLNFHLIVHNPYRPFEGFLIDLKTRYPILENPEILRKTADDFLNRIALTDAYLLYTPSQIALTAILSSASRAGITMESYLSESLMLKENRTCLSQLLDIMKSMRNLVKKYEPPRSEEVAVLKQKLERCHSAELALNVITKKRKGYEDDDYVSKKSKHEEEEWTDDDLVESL
inactive: [1] -0.028 | [2] -0.004 | [3] 0.022 | [4] -0.039 | [5] -0.01

CDCA8 (UniProt Q53HL2)
inactive: [1] 0.038 | [2] 0.037 | [3] -0.213 | [4] -0.048 | [5] 0.104

CCDC51 (UniProt Q96ER9)
inactive: [1] -0.063 | [2] 0.023 | [3] -0.029 | [4] 0.014 | [5] 0.157

BRAF (UniProt P15056)
inactive: [1] -0.024 | [2] -0.051 | [3] 0.012 | [4] -0.017 | [5] -0.06

CHCHD1 (UniProt Q96BP2)
inactive: [1] -0.026 | [2] 0.024 | [3] -0.04 | [4] -0.091
active: [5] 0.627

BUD23 isoform 3 (UniProt O43709)
inactive: [1] 0.076 | [2] 0.03 | [3] 0.021 | [4] 0 | [5] -0.154

CCDC186 (UniProt Q7Z3E2)
inactive: [1] 0.031 | [2] 0.085 | [3] 0.055 | [4] -0.016 | [5] 0.105
